In all, about 330,000 compounds went through this assay and about 4,100 (1.2%) were called active. Another 2% or so got no clear call; they are omitted. The list comes from a sample in which actives are over-represented; it also holds similar structures and randomly drawn compounds. A number with no mark means an inactive call. Rule for the calls: active = max response of -50% or lower; inconclusive = between -30% and -50%; inactive = -30% or higher.
% is set by controls: 0 for no effect and ±100 for the full control effect.

Sequence of Phosphatidylinositol 5-phosphate 4-kinase type-2 alpha (Homo sapiens) (P48426 whole entry, looked up, canonical isoform): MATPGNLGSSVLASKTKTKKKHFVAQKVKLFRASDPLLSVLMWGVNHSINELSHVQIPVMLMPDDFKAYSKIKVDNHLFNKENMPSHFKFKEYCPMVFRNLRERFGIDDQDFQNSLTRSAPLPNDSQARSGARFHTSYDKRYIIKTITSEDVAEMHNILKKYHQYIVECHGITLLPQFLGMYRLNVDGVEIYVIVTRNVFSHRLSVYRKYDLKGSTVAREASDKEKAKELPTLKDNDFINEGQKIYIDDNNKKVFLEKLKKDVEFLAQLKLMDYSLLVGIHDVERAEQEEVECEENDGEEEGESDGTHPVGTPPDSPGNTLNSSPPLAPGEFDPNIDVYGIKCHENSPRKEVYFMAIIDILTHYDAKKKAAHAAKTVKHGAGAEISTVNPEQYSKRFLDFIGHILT

The experiment addresses Phosphatidylinositol 5-phosphate 4-kinase type-2 alpha (Homo sapiens) (UniProt P48426). The experiment in a line: qHTS for Inhibitors of phosphatidylinositol 5-phosphate 4-kinase (PI5P4K). Note: value at the top dose of about 77 µM. Conditions: PI5P4Kalpha enzyme, ADP-Glo luminescence, 60 min; hits give low values. An excerpt:
In addition to finding PI5P, we discovered the type II phosphatidylinositol 5-phosphate 4-kinase (PI5P4K) family (alpha, beta, gamma isoforms) that catalyze the conversion of PI5P to PI(4,5)P2. Alternatively, PI(4,5)P2 can also be synthesized through phosphatidylinositol-4-phosphate (PI4P) by the type I phosphatidylinositol 4-phosphate 5-kinases (PI4P5K). These PI5P4K enzymes therefore represent one way by which cells can regulate endogenous PI5P levels and play important roles in insulin signaling and in stress responses.
This proposal aims to identify and optimize specific modulators of human PI5P4K, phosphatidylinositol-5-phosphate 4-kinase (Type II PIPK), a family of kinases that regulate AKT signaling and tumor cell growth. In this project we aim to identify inhibitors of human PI5P4K using a quantitative high-throughput screening approach against the MLSMR containing ~400,000 small molecules.
NIH Chemical Genomics Center [NCGC]
NIH Molecular Libraries Probe Centers Network [MLPCN]
Assay Submitter (PI): Atsuo Sasaki, Beth Israel Deaconess Medical Center
2 microL of PI5P4Kalpha/substrate buffer (columns 1-2, 5-48) are dispensed into Greiner white solid bottom 1536-well assay plates; column 3 receives only PI5P4Kalpha buffer as 0x substrate controls; column 4 receives only substrate buffer as 0x PI5P4Kalpha controls. Final assay buffer consists of 0.038 M HEPES pH 7.4, 0.28 mM EGTA, 0.1% CHAPS, and 5% DMSO (final concentration). Compounds are then transferred via Kalypsys pin tool equipped with 1536-pin array (10 nL slotted pins, V&P Scientific, San Diego, CA). Following addition of compound, 1 microL of ATP (5 microM final concentration, all columns) is added to initiate the reaction. ATP is diluted in an assay buffer consisting of 0.02 M HEPES pH 7.4, 60 mM MgCl2, 15 microM ATP, and 0.1% CHAPS. The plates are then incubated at room temperature for 60 minutes. ADP-Glo reagent 1 is added (2 microL) and plates incubated for 45 minutes, before ADP-Glo reagent 2 (4 microL) is added and plates incubated for 30 minutes. They are then transferred to a ViewLux high-throughput CCD imager (PerkinElmer) wherein single end-point measurements of luminescence are acquired using a clear filter.
(In general: qHTS replaces the single test concentration by a dilution series.)
Regarding `CCc1nc2ccc(C(=O)NCCNC(C)=O)cn2c1N(CC)Cc1cccc(Br)c1`, the max response is 2.11%.
Turning to `CN(C(=O)COC(=O)Cc1ccccc1[N+](=O)[O-])C1CCS(=O)(=O)C1` (stereo not drawn), the max response was 1.78%.
Turning to `O=C1NN(c2ccccc2)C(=O)/C1=C/c1ccc(-c2cccc(C(=O)O)c2)o1`, the max response was -59.1% (active).
On to `Cc1ccc(/C=C/C(=O)Nc2cc(S(=O)(=O)N3CCCCCC3)ccc2OCC(F)(F)F)o1`, for which the max response is 2.97%.
The result for `CC1CCN(C(=O)COC(=O)CCC(=O)c2cccs2)CC1` reads -4%.
The result for `O=c1cc(CN2CCN(S(=O)(=O)/C=C/c3ccccc3)CC2)c2ccc(O)cc2o1` reads -55% (active); that for `Cc1nn(C)cc1/C=C1\CCC/C(=C\c2cn(C)nc2C)C1=O`, -2.16%; that for `CCc1nc2ccc(C(=O)Nc3cc(-c4ccccc4)ccc3OC)cn2c1N(CC)CC(=O)N(C)C`, 1.18%.
In the case of `Fc1cccc(Cc2c(-c3ccc(Cl)cc3)nc3ccc(Cl)cn23)c1`, the max response is 1.89%.
Turning to `O=C(O)c1ccccc1/C=N/Nc1ccc(S(=O)(=O)Nc2ccc(Cl)cc2)cc1[N+](=O)[O-]`, the max response was -7.22%.
As for `O=C(COC(=O)c1ccccc1O)NCc1ccco1`, the figure is -51.6% (active).
Regarding `CCc1cccc(CC)c1N1C(=O)CC(Sc2ccccc2N)C1=O` (stereo not drawn), the max response is 0.428%.
In the case of `O=C(Nc1ccc(S(=O)(=O)N2CCOCC2)cc1)C1CCN(S(=O)(=O)c2ccc(Cl)cc2)CC1`, the max response was 11.3%.
On to `O=C(NCc1cccc(C(F)(F)F)c1)c1ccc2sc(COCCO)nc2c1`, for which the max response was -7.68%.
Take `CN(C(=O)COC(=O)c1cc(-c2ccco2)nc2ccccc12)C1CCS(=O)(=O)C1` (stereo not drawn): the max response is -66.2% (active).
The result for `Cn1nnnc1SCC(=O)Nc1nc2ccccc2s1` reads 5.87%; that for `CCc1nc2c(OCCOc3ccc(F)cc3)cccn2c1N(C)C(=O)c1ccccc1F`, -7.43%; that for `O=[N+]([O-])c1cc(S(=O)(=O)Nc2cccc(Cl)c2)ccc1N=Nc1c(O)[nH]c2ccccc12`, -75.5% (active).
Consider `CCCc1[nH]nc2c1C(c1ccc(Br)s1)C(C#N)=C(N)O2` (stereo not drawn), for which the max response was -24.7%.
As to `C=CCc1cccc(/C=N/NC(=O)COc2ccc(-n3cnnn3)cc2)c1O`, the max response is -0.249%.
As for `NS(=O)(=O)c1ccc(N=Nc2c(O)[nH]c3ccc(Br)cc23)cc1`, the figure is -0.139%; as for `CCCNC(=O)c1cc(C2CCCCN2S(=O)(=O)c2ccc(C#N)cc2)on1` (stereo not drawn), 7.08%; as for `C[C@H]1CN([C@@H](C)CO)C(=O)CCCn2nncc2CO[C@@H]1CN(C)S(=O)(=O)c1cccc(C#N)c1`, 8.11%.
As for `Cc1ccc(Cc2c(-c3ccco3)nc3ccc(Cl)cn23)cc1`, the figure is -53.8% (active); as for `Cn1c(Nc2ccc(F)cc2)nc2cc(-c3ccsc3)sc2c1=O`, -0.288%; as for `CCN(CC)CCN(C)C(c1ccnc2ccccc12)c1nnnn1-c1ccc2c(c1)OCCO2` (stereo not drawn), -0.0355%.
As for `O=C(Nc1ccc(S(=O)(=O)Nc2nccs2)cc1)c1cc(=O)[nH]c2ccccc12`, the max response is -12.6%.
Take `CCOC(=O)c1cc2c(=O)[nH]c(C(Cl)(Cl)Cl)nc2o1`: the max response is -59.5% (active).
The result for `COC(=O)[C@]12CCCCC=C1N(Cc1ccco1)C(=O)[C@H](CC(=O)NCCCCc1ccccc1)C2` reads 0.498%; that for `Cc1[nH]c2ccccc2c1C(=O)c1cc([C@H](NC(=O)OC(C)(C)C)C(C)C)sc1N`, 2.87%; that for `O=C(c1ccccc1)N1CCN(c2cc(-c3ccccc3)nc3cc(-c4cccc(Cl)c4)nn23)CC1`, 6.72%.
As for `COc1ccc(-c2nc3ccc(Br)cn3c2Cc2ccc(C)cc2)cc1OC`, the figure is -8.6%; as for `Cc1cc(C)n2c(NCc3ccccc3)c(CC(C)C)nc2n1`, -0.19%.
Consider `COc1ccc(-c2cc3nc(NCCOc4ccccc4)ccn3n2)cc1`, for which the max response was 23.5%.
The result for `CC1(C(=O)NCc2ccccc2)CN(S(C)(=O)=O)CC(=O)N1CC(F)(F)F` (stereo not drawn) reads -7.01%.
As to `N#Cc1c(N2CCCCC2)nc(N)c2c(N)nc(SCC(=O)O)cc12`, the max response was -86.9% (active).
With `Nc1ccccc1SC(C[N+](=O)[O-])c1ccccc1` (stereo not drawn), the max response was -75.7% (active).
As for `C[C@H]1CN([C@@H](C)CO)C(=O)c2cc(C3=CCCCC3)cnc2O[C@@H]1CN(C)C(=O)Cc1ccccc1`, the figure is -2.83%.
In the case of `COc1cccc(-c2ccc3c(c2)N(Cc2ccccc2OC)C(=O)C(C)S3)c1` (stereo not drawn), the max response is 20.2%.
Turning to `CN(Cc1ccccc1F)c1cc2c(c3c1ccn3C)C1CCC2O1` (stereo not drawn), the max response is -0.125%.
Regarding `COc1ccc(CC(=O)N/N=C/c2cc([N+](=O)[O-])cc(Br)c2O)cc1`, the max response is -27.2%.
As to `C=CCOc1cccc(C2C(C(=O)c3ccc(C)o3)=C(O)C(=O)N2CCN2CCOCC2)c1` (stereo not drawn), the max response is 2.35%.
On to `CC(=O)c1ccc(S(=O)(=O)N2CCN(C(=O)/C=C/c3ccc4ccccc4n3)CC2)cc1`, for which the max response is -58.5% (active).
Take `CC(C)Oc1cc(F)ccc1-c1cc(C(=O)Nc2cccc(Cl)c2)[nH]n1`: the max response was 0.377%.
The result for `Cc1ccc(S(=O)(=O)/N=C2\C=C(NS(=O)(=O)c3ccc(C)cc3)C(=O)c3ccccc32)cc1` reads -25.4%; that for `Cc1cc(O)c(C(=O)/C=C/c2c(F)c(F)c(F)c(F)c2F)c(=O)o1`, -77.8% (active).
As for `O=C1OCCOC2CCCc3oc(-c4ccccc4)c1c32` (stereo not drawn), the figure is -3.14%; as for `COc1cc(N2C(=O)CSC2=S)cc(OC)c1OC`, 0.509%.
With `O=C1CSC(=S)N1c1ccc(O)cc1`, the max response is -3.72%.
In the case of `COCCN1C=C2C(=O)C(C)(OC(=O)C3CCCC3)C(=O)C=C2C=C1c1ccsc1` (stereo not drawn), the max response was -2.59%.
As to `COc1ccc(C(=O)N2CCC(C(=O)Nc3ccc(C)cc3)CC2)cc1`, the max response was -67.6% (active).
Regarding `CC(C)NC(=O)N1Cc2cc(C(=O)NCC(F)(F)F)nc(-c3cccc(-c4cc5ccccc5o4)c3)c2[C@@H]1CCO`, the max response was 10.9%.
Consider `O=C1/C(=C\c2ccc([N+](=O)[O-])cc2)CS(=O)(=O)C/C1=C/c1ccc([N+](=O)[O-])cc1`, for which the max response was -83.1% (active).
For `CC(Sc1ccc(S(=O)(=O)N2CCN(C)CC2)cn1)C(=O)NC1CCCC(C)C1C` (stereo not drawn), the max response was 0.777%.
With `Cc1cc(Br)ccc1NC(=O)CCCOc1cc(=O)n(C)c2ccccc12`, the max response is 3.17%.
As for `CC(=O)N1C[C@@H](CO)[C@@H](N(C)C(=O)c2ccco2)C[C@H]1c1ccccc1`, the figure is -3.57%; as for `COc1ccccc1-c1cc(NC(C)=O)c2ncc(-c3ccc(F)cc3)n2c1`, -5.85%.
As for `CCC(C(=O)NCc1ccccc1)n1c(Cc2cc(F)cc(F)c2)nc2ccccc21` (stereo not drawn), the max response is 0.77%.
As for `COC(=O)c1sc(NC(=O)COC(=O)C2CCC2)c(C(=O)OC)c1C`, the max response was 16.3%.
For the molecule `CC(=O)Nc1cccc(-c2cc(NC=O)c3ncc(-c4ccc(F)c(Cl)c4)n3c2)c1`, the max response was -70.3% (active).
As for `CC(Sc1nnnn1C)C(=O)NC(=O)NC1CCCCC1` (stereo not drawn), the figure is -0.0816%; as for `CCCNC(=O)c1cc2c(c(-c3cccc(-c4ccc(C#N)cc4)c3)n1)[C@@H](CCO)N(C(=O)CC)C2`, -0.337%.
For the molecule `Cc1ccc(C(=O)Nc2ccc3c(c2)OCO3)cc1S(=O)(=O)N1CCCCC1`, the max response was 0.934%.
With `O=C(c1ccccc1)c1ccc(C(=O)N2CCN(c3ccccc3)CC2)cc1`, the max response was 6.71%.
With `CC(C)C[C@H]1CNC(=S)N1C[C@H]1CCCN1C[C@H](Cc1ccc(O)cc1)N1C[C@H](Cc2ccc(O)cc2)N(CC2CCCCC2)C1=S`, the max response was -6.15%.
`O=C(Nc1ccc(S(=O)(=O)Nc2nccs2)cc1)c1cc(-c2ccncc2)nc2ccccc12`: the max response is -67.1% (active).
`CCOC(=O)/C=c1\s/c(=C\c2ccccc2OC)c(=O)n1CC(=O)N1CCOCC1`: the max response was -6.89%.
For `COC(=O)[C@@]12C[C@@H](CC(=O)N3CCCCC3)C(=O)N(Cc3ccc4c(c3)OCO4)C1=CCC(C)(C)C2`, the max response is -2.52%.
With `CCn1cc(/C=C2/SC(=S)NC2=O)c(C)n1`, the max response is -66.5% (active).
Regarding `S=c1[nH]nc(-c2cc(-c3ccccc3)n[nH]2)n1/N=C/c1c2ccccc2cc2ccccc12`, the max response was -58.9% (active).
As for `CC(=O)NCC(=O)N(Cc1ccco1)C1(C(=O)NC2CCCC2)CCCCC1`, the figure is 1.69%; as for `O=C(C[C@H]1C[C@@H]2c3cc(NC(=O)C4CCC4)ccc3O[C@@H]2[C@H](CO)O1)NC1CCCCC1`, -3.63%.
Turning to `CCCCC(=O)N(C)c1c(CC)nc2c(OCc3ccc(S(C)(=O)=O)cc3)cccn12`, the max response is -1.42%.
Take `O=C(Nc1nc(-c2ccncc2)cs1)C1COc2ccccc2O1` (stereo not drawn): the max response was -62.8% (active).
`COc1c(O)cc2oc(-c3ccc(O)c(O)c3)cc(=O)c2c1O`: the max response is -59.1% (active).
The result for `CCOc1cc(/C=N/NC(=O)c2cc(-c3ccccc3)nc3ccccc23)ccc1O` reads 1.21%.
As to `CC1(C(=O)NCc2ccc3c(c2)OCO3)CCN1C(=O)Cc1cccc2ccccc12` (stereo not drawn), the max response was 1.27%.
On to `COc1ccc(NC(=O)C2Cc3c(-c4cccc(NC(C)=O)c4)ccnc3O2)cc1OC` (stereo not drawn), for which the max response was -8.09%.
For the molecule `O=C(COC(=O)c1cc(S(=O)(=O)N2CCCCC2)ccc1Cl)NCc1ccco1`, the max response is -24.6%.
With `C/C(=N\NC(=O)c1ccc2ccccc2c1)c1cccnc1`, the max response is -3.12%.
For `Cc1ccc(-c2c[n+](=O)c3c(n2[O-])CCC3)cc1`, the max response was 3.26%.
Turning to `Cc1ccc(/C=C/C(=O)Nc2ccc([N+](=O)[O-])c(NC(=O)/C=C/c3ccc(C)o3)c2)o1`, the max response is -71.8% (active).
As to `Fc1cccc(Cc2c(-c3cccc(Cl)c3)nc3ccc(Br)cn23)c1`, the max response was -13.9%.
`O=C(NCc1ccco1)c1cccc(-c2ccc3nncn3c2)c1`: the max response is 5.11%.
`COc1cccc(CN(C)C(=O)CC[C@H]2O[C@@H](n3cnc4c(NC(=O)c5ccccc5)ncnc43)[C@H](O)[C@@H]2O)c1`: the max response was -6.93%.
The result for `COCc1cccc(-c2csc(C(O)c3ccc(F)cc3)n2)c1` (stereo not drawn) reads 0.323%; that for `CC(=O)OC[C@@H]1CN(Cc2ccccc2)C[C@H](n2cnc3c(NCc4ccco4)ncnc32)O1`, -7.06%.
Turning to `CCOC(=O)N1CCN(C(=O)C[C@@H]2C[C@@]3(C(=O)OC)CC(C)(C)CC=C3N(Cc3ccco3)C2=O)CC1`, the max response was -4.8%.

For the origin of these results see PubChem BioAssay AID652105 (National Center for Advancing Translational Sciences (NCATS), 2013).
